Counter-ions that a name gives are not always drawn. ± gives the uncertainty stated by the source.

In this experiment the test system is NCC-PMP1-C1. The experiment in a line: cell viability relative to DMSO control; higher = less growth inhibition. The following applies: 10 µM; 72 h. Here is the method:
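NCC-PMP1-C1 pseudomyxoma peritonei cells were seeded in 384-well plates coated with Matrigel and MEF (1e4 cells). Viability was read after 72 h by CCK-8 and expressed as % of the DMSO control, mean ± SD of duplicates.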
A word on the cell viability: it is a read-out of living cells in per cent, often relative to untreated cells. As to `O=C(CCCCCCC(=O)Nc1ccccc1)NO` [Vorinostat (SAHA, MK0683)], the cell viability was determined as 27.7 ± 2.2%.
With `COc1cccc2c1C(=O)c1c(O)c3c(c(O)c1C2=O)C[C@@](O)(C(=O)CO)C[C@@H]3O[C@H]1C[C@H](N)[C@H](O)[C@H](C)O1` [Doxorubicin (Adriamycin)] the figure was 3.06 ± 0.067%; with `COc1cccc2c1C(=O)c1c(O)c3c(c(O)c1C2=O)C[C@@](O)(C(=O)CO)C[C@@H]3O[C@H]1C[C@H](N)[C@@H](O)[C@H](C)O1` [Epirubicin HCl], 3.6 ± 0.6%; with `CNC(=O)c1ccccc1Sc1ccc2c(/C=C/c3ccccn3)n[nH]c2c1` [Axitinib], 61.27 ± 0.13%.
With `COc1cc2nccc(Oc3ccc(NC(=O)Nc4cc(C)on4)c(Cl)c3)c2cc1OC` [Tivozanib (AV-951)] the figure was 60.7 ± 11%; with `Nc1nc2n[nH]nc2c(=O)[nH]1` [Azaguanine-8], 55.8 ± 6.5%.
In the case of `C=C1c2cccc(O)c2C(O)=C2C(=O)[C@]3(O)C(O)=C(C(N)=O)C(=O)[C@@H](N(C)C)[C@@H]3[C@@H](O)[C@H]12` [Methacycline HCl], the cell viability amounted to 108.4 ± 0.2%.
Regarding `COc1ccc(/C=C/C(=O)Nc2ccccc2C(=O)O)cc1OC` [Tranilast], the cell viability came out at 111 ± 20%.
On to `O=C1c2c(O)ccc(O)c2C(=O)c2c(NCCNCCO)ccc(NCCNCCO)c21` [Mitoxantrone 2HCl], for which the cell viability is 2.67 ± 1.1%.
In the case of `CC(C)(C)c1cc(NC(=O)Nc2ccc(-c3cn4c(n3)sc3cc(OCCN5CCOCC5)ccc34)cc2)no1` [Quizartinib (AC220)], the cell viability worked out at 78.9%.
As for `Cc1nc(NC(=O)N2CCC[C@H]2C(N)=O)sc1-c1ccnc(C(C)(C)C(F)(F)F)c1` [Alpelisib], the cell viability was found to be 56.6 ± 3%.
As to `Cc1c2oc3c(C)ccc(C(=O)N[C@@H]4C(=O)N[C@H](C(C)C)C(=O)N5CCC[C@H]5C(=O)N(C)CC(=O)N(C)[C@@H](C(C)C)C(=O)O[C@@H]4C)c3nc-2c(C(=O)N[C@@H]2C(=O)N[C@H](C(C)C)C(=O)N3CCC[C@H]3C(=O)N(C)CC(=O)N(C)[C@@H](C(C)C)C(=O)O[C@@H]2C)c(N)c1=O` [Actinomycin D], the cell viability worked out at 8.77 ± 0.95%.
With `C[C@@H]1CCN(C(=O)CC#N)C[C@@H]1N(C)c1ncnc2[nH]ccc12` the figure was 77.2 ± 22%; with `COc1cc2nccc(Oc3ccc(NC(=O)NC4CC4)c(Cl)c3)c2cc1C(N)=O` [Lenvatinib (E7080)], 69.6 ± 2%.
With `CN(N=O)C(=O)NC1C(O)OC(CO)C(O)C1O` (stereo not given) [Streptozotocin (STZ)] the figure was 111 ± 3.5%.
On to `CCc1ccc(CCOc2ccc(CC3SC(=O)NC3=O)cc2)nc1` (stereo not given) [Pioglitazone], for which the cell viability was determined as 92.8 ± 5.5%.
In the case of `O=C(O)C1=CO[C@@H](O[C@@H]2O[C@H](CO)[C@@H](O)[C@H](O)[C@H]2O)[C@@H]2C(CO)=CC[C@H]12` [Geniposidic acid], the cell viability is 97.1 ± 2.2%.
For `COc1cc2c(Oc3ccc(NC(=O)C4(C(=O)Nc5ccc(F)cc5)CC4)cc3F)ccnc2cc1OCCCN1CCOCC1`, the cell viability was 2.42 ± 1%.
With `COc1cc2nccc(Oc3ccc(NC(=O)C4(C(=O)Nc5ccc(F)cc5)CC4)cc3)c2cc1OC` [Cabozantinib malate (XL184)], the cell viability was 52.5 ± 6.2%.
For `O=S(=O)(O)CCS` [Mesna], the cell viability was -9.24%.
In the case of `Cc1ccc(S(=O)(=O)Nc2nc3ccccc3nc2Nc2ccc3nsnc3c2)cc1` [XL147 analog], the cell viability amounted to 96.2 ± 9%.
The same measure for `O=c1[nH]c(=O)n([C@H]2C[C@H](O)[C@@H](CO)O2)cc1F` [Floxuridine]: 108 ± 12%; for `CC[C@H]1OC(=O)[C@H](C)[C@@H](O[C@H]2C[C@@](C)(OC)[C@@H](O)[C@H](C)O2)[C@H](C)[C@@H](O[C@@H]2O[C@H](C)C[C@H](N(C)C)[C@H]2O)[C@](C)(O)C[C@@H](C)CN(C)[C@H](C)[C@@H](O)[C@]1(C)O` [Azithromycin]: 123 ± 2.7%.
As to `CN(Cc1cnc2nc(N)nc(N)c2n1)c1ccc(C(=O)N[C@@H](CCC(=O)O)C(=O)O)cc1` [Methotrexate], the cell viability is 110 ± 1.7%.
Regarding `CC(=O)[C@]1(O)Cc2c(O)c3c(c(O)c2[C@@H](O[C@H]2C[C@H](N)[C@H](O)[C@H](C)O2)C1)C(=O)c1ccccc1C3=O` [Idarubicin HCl], the cell viability was 4.26 ± 0.73%.
The same measure for `S=c1[nH]cnc2nc[nH]c12` [Mercaptopurine (6-MP)]: -6.45%.
With `COc1cc2c(cc1O)CCN[C@]21CS[C@@H]2c3c(OC(C)=O)c(C)c4c(c3[C@H](COC1=O)N1[C@@H]2[C@H]2c3c(cc(C)c(OC)c3O)C[C@@H]([C@@H]1O)N2C)OCO4` [Trabectedin] the figure was -0.842 ± 0.95%.
As to `CN(C)c1nc(N(C)C)nc(N(C)C)n1` [Altretamine], the cell viability stood at 113 ± 7.4%.
As for `Cc1cn(-c2cc(NC(=O)c3ccc(C)c(Nc4nccc(-c5cccnc5)n4)c3)cc(C(F)(F)F)c2)cn1` [Nilotinib (AMN-107)], the cell viability is 70.1 ± 16%.
Take `Cc1ccc(NC(=O)c2ccc(CN3CCN(C)CC3)cc2)cc1Nc1nccc(-c2cccnc2)n1` [Imatinib (STI571)]: the cell viability stood at 92.3 ± 6.7%.
`O=C1CCC(N2C(=O)c3ccccc3C2=O)C(=O)N1` (stereo not given) [Thalidomide]: the cell viability is 110 ± 6.2%.
As for `CO[C@@]12[C@H](COC(N)=O)C3=C(C(=O)C(C)=C(N)C3=O)N1C[C@@H]1N[C@@H]12` [Mitomycin C], the cell viability was 60.3 ± 9.8%.
`CN1c2cc(O)c(N=NC(N)=O)cc2CC1S(=O)(=O)O` (stereo not given) [Carbazochrome sodium sulfonate (AC-17)]: the cell viability amounted to 90.4 ± 9.1%.
On to `CCCS(=O)(=O)Nc1ccc(F)c(C(=O)c2c[nH]c3ncc(-c4ccc(Cl)cc4)cc23)c1F` [Vemurafenib (PLX4032, RG7204)], for which the cell viability is -12.5 ± 0.2%.
With `CC[C@]1(O)C[C@H]2CN(CCc3c([nH]c4ccccc34)[C@@](C(=O)OC)(c3cc4c(cc3OC)N(C=O)[C@H]3[C@@](O)(C(=O)OC)[C@H](OC(C)=O)[C@]5(CC)C=CCN6CC[C@]43[C@@H]65)C2)C1` [Vincristine], the cell viability came out at 50.8 ± 0.53%.
Take `CS(=O)(=O)c1ccc(C(=O)Nc2ccc(Cl)c(-c3ccccn3)c2)c(Cl)c1` [Vismodegib (GDC-0449)]: the cell viability was 90.5 ± 3.3%.
In the case of `CCN1CCN(c2ccc(Nc3cc(N(C)C(=O)Nc4c(Cl)c(OC)cc(OC)c4Cl)ncn3)cc2)CC1`, the cell viability worked out at 56.5 ± 0.47%.
As for `CS(=O)(=O)CCNCc1ccc(-c2ccc3ncnc(Nc4ccc(OCc5cccc(F)c5)c(Cl)c4)c3c2)o1`, the cell viability turned out to be 51.2 ± 7.9%.
On to `C[C@@]12C[C@@]3(O)O[C@@H](O1)[C@]1(COC(=O)c4ccccc4)[C@H]3C[C@@]12O[C@@H]1O[C@H](CO)[C@@H](O)[C@H](O)[C@H]1O` [Paeoniflorin], for which the cell viability amounted to 78.6 ± 9%.
Take `Oc1ncnc2[nH]ncc12` [Allopurinol]: the cell viability was determined as 123 ± 13%.

Values taken from the supplement of paper PMC8877412.
